Screening data from PubChem BioAssay.
mHTT-CaM PPI inh = inhibitors of human mutant huntingtin-calmodulin interaction | AlphaScreen His-mHTT/GST-CaM binding, luminescence | inhibition, % at 15 µM | AID 1671202 | 3.6% of 190,000 active | P42858
Pf apPOL block = Pf-apPOL DNA polymerase inhibition | Recombinant Pf-apPOL, molecular beacon fluorescence, 1.5 h | inhibition, % at 10 µM | AID 1794808 | 0.25% of 210,000 active
Each line names hits and unclear results; the compound was inactive in the other large screens; ! = not confirmed by another sample. Only some compounds are listed: those with a hit (about 3.5% of all), similar ones and a draw of the others. No stated cut-off is given here; in the data, active means inhibition above about 50%; inactive means the rest.

COc1ccc(C2SCC3C(=O)N(c4ccccc4)C(=S)N32)cc1O (stereo not drawn)	mHTT-CaM PPI inh 100
Cc1ccccc1CC(=O)Nc1nnc(C2CC(=O)N(c3ccccc3)C2)o1 (stereo not drawn)	mHTT-CaM PPI inh 50
O=[N+]([O-])c1cc(F)c(N2CCCCCC2)cc1N1CCCC1	mHTT-CaM PPI inh 72
COc1cccc(C2CC(c3ccccc3Cl)n3nc(N)nc3N2)c1 (stereo not drawn)	none
COc1ccc(NC(=O)COc2ccc([N+](=O)[O-])cc2)c(OC)c1	none
N#C/C(=C\c1ccc([N+](=O)[O-])cc1)c1nc(C2CC2)cs1	Pf apPOL block 55
COc1cc(OC)cc(C(=O)N2CCN(C(=O)c3ccc(-c4ccccc4)cc3)CC2)c1	none
Fc1cccc(-c2noc(Cc3nnc(-c4cccc(F)c4)o3)n2)c1	none
Cc1ccn2c(NC(=O)C3CCCC3)c(-c3ccccc3)nc2c1	none
O=C1CC[C@@H](OCc2ccccc2)CCN1CC[C@H](Sc1ccccc1)c1ccccc1	mHTT-CaM PPI inh 59
COc1ccc(/C=C2/N=C(c3ccccc3Br)OC2=O)cc1OC	none
O=C(C1CCCN(c2nccc3sccc23)C1)N1CCN(c2ccc(F)cc2)CC1 (stereo not drawn)	mHTT-CaM PPI inh 95
Fc1ccc(-c2noc(-c3ccc(NC4CC4)nc3)n2)cc1	none
O=C1OC(c2ccc(Cl)cc2)=C/C1=C/c1ccc(-c2ccccc2C(=O)O)o1	mHTT-CaM PPI inh 56
CCOC(=O)c1cnc2nc(C)ccc2c1Nc1ccc(F)c(Cl)c1	mHTT-CaM PPI inh 68
CC1=C(C#N)C(=O)NC(=O)/C1=C\c1ccc(-c2ccc(Cl)cc2Cl)o1	mHTT-CaM PPI inh 71.0!
Cc1ncc(CO)c2cc(C(=O)Nc3ccc(F)cc3F)c(=Nc3ccc(F)c(Cl)c3)oc12	none
Cn1nccc1C(=O)N1CCCC1c1nc(-c2ccccc2)n[nH]1 (stereo not drawn)	none
Oc1c(Cl)cc(Br)cc1C=Nc1ccc2ncccc2c1	mHTT-CaM PPI inh 82
CCCN1CCN(c2ncc3c(n2)CCN(Cc2cccc(OC)c2)C3)CC1	none
COc1cc(O)c(CN(C)C)c2oc(-c3ccccc3)cc(=O)c12	none
COc1cccc(C2=NC(C(C)C)NC(c3ccccc3O)C2)c1 (stereo not drawn)	none
COc1ccc(OC)c(S(=O)(=O)N2CCCC(C)(C(=O)NCc3ccccc3)C2)c1 (stereo not drawn)	none
COc1cccc(CNc2ccc3c(c2)CCC3)c1	mHTT-CaM PPI inh 67.1
CCOc1ccc(S(=O)(=O)N=C2C=C(Nc3ccc(OC)cc3)C(=O)c3ccccc32)cc1	mHTT-CaM PPI inh 89
O=C(O)/C=C/c1cccc(N=Cc2ccc([N+](=O)[O-])o2)c1	mHTT-CaM PPI inh 71.0
Cc1cccc(C)c1N(CC(=O)O)S(C)(=O)=O	none
Cc1ccc2[nH]cc(CCN3CC(C(=O)NC4CCCC4)CC3=O)c2c1 (stereo not drawn)	none
O=C(c1ccc2c(c1)C1C=CCC1C(c1ccc(Cl)cc1)N2)N1CCOCC1 (stereo not drawn)	mHTT-CaM PPI inh 83
O=C(COc1cccc(Cl)c1)NCc1ccco1	none
COc1ccc2oc(=O)c(-c3nnc(Nc4ccccc4F)s3)cc2c1	none
COc1cc([N+](=O)[O-])ccc1-c1ccc(/C=C(\C#N)c2nc3ccccc3[nH]2)o1	none
O=C(c1cccc2c1NC(c1ccc(Cl)cc1Cl)C1CC=CC21)N1CCCC1 (stereo not drawn)	none
O=C(O)CCC(=O)Nc1nc2n(n1)C(c1ccccc1)C=C(c1ccc(Cl)cc1)N2 (stereo not drawn)	none
COc1ccc(N2CC(c3nnc(NC(=O)c4ccccc4)o3)CC2=O)cc1 (stereo not drawn)	none
Cn1c2ccc(Br)cc2c2nnc(SCC(=O)N=C3NC(=O)CS3)nc21	none
CC1=C(C(=O)Nc2ccccc2)C(c2ccc(F)cc2)n2c(s/c(=C\c3ccc(C)o3)c2=O)=N1 (stereo not drawn)	mHTT-CaM PPI inh 66.0
Cc1cccc2sc(NC(=O)CN(C)S(=O)(=O)c3ccc(Br)s3)nc12	mHTT-CaM PPI inh 92
Cc1ccc(S(=O)(=O)N2CCC(CN3CCCCC3)CC2)cc1C	none
O=C1C=CC(=O)C(C2=C3C(=O)N(Cc4ccccc4)CC(=O)N3CCC2)=C1	mHTT-CaM PPI inh 82
COc1ccc(CCNC(=O)CC2CCN(C(=O)C3CCCCC3)CC2)cc1OC	none
Cc1[nH]nc2c1C(c1ccccc1[N+](=O)[O-])CC(=O)N2 (stereo not drawn)	none
Fc1ccc(-c2nc(-c3cn(-c4ccc(F)cc4)nn3)no2)cc1	none
COc1ccc(C2Nc3c(OC)cccc3C3C=CCC32)cc1[N+](=O)[O-] (stereo not drawn)	mHTT-CaM PPI inh 66.0
O=C1/C(=C/c2ccsc2)CS/C1=C\c1ccsc1	mHTT-CaM PPI inh 63
Cc1cc(OCC(=O)N2N=C(C3CCCCC3)CC2(O)C(F)(F)F)ccc1Cl (stereo not drawn)	mHTT-CaM PPI inh 100.0
COc1ccc(Nc2ncc3c(n2)CCN(Cc2ccc(F)cc2F)C3)cc1	none
CC(C)[C@H]1COCCS(=O)(=O)N1Cc1ccc(Cl)cc1	none
Cc1ccccc1NC(=O)CSc1ncccc1-c1nc2ccccc2[nH]1	none
O=C(NCC1CCCO1)N1CCCn2nc(-c3ccncc3)cc2C1 (stereo not drawn)	none
O=[N+]([O-])c1ccc(N2CCSCC2)nc1	Pf apPOL block 66
CC(=O)N1CCC2(CC1)N=C(c1ccccc1O)CC(c1ccc(C(C)C)cc1)N2 (stereo not drawn)	none
CCN1CCC2(CC1)N=C(c1ccccc1O)CC(c1ccccc1O)N2 (stereo not drawn)	none
CCOc1ccc(S(=O)(=O)Nc2cnc3ccccc3c2)cc1	none
Cc1ccc(NC(=O)c2cnc(-c3ccc(C)cc3)nc2-c2ccncc2)cc1	none
CC1CCc2cc(F)cc3c(O)c(C(=O)NCCCN4CCOCC4)c(=O)n1c23 (stereo not drawn)	none
Cc1ccc(N=C(NN)c2ccc3ccccc3n2)cc1	none
C=CCN1C(=O)/C(=C2/SC(N3CCCCC3)=NC2=O)c2cc(Br)ccc21	mHTT-CaM PPI inh 52
Cc1cc2[nH]c(C(=O)Nc3ccccc3C)c(CN3CCCC3)c2s1	none
COc1ccc(-c2csc(Nc3ccc(N(C)C)cc3)n2)cc1	mHTT-CaM PPI inh 88.8
COc1cc(OC)cc(-c2nnc(NC(=O)c3ccc(S(=O)(=O)N(C)C)cc3)o2)c1	none
CCOc1ccccc1NC(=O)c1c(NCc2ccncc2)sc2c1CCCC2	mHTT-CaM PPI inh 53
N=C1S/C(=C\c2ccc(-c3cccc(C(F)(F)F)c3)o2)C(=O)N1c1nonc1N	mHTT-CaM PPI inh 56.0
O=C(Nc1ccc(Cl)cc1)c1cc(S(=O)(=O)N2CCCC2)ccc1F	none
O=C(Cn1cccc1-c1nnc(C2CC2)o1)NCc1ccc(Cl)cc1	none
Cc1ccc(-c2cc(-c3ccccc3)nc(NN)n2)cc1	none
Cc1ccc(C)c(NC(=O)CN2CCC3(CC2)N=C(c2ccccc2)C(=O)N3)c1	none
CC(=O)Oc1ccc2c(C)c(-c3ccc(Br)cc3)c(=O)oc2c1	none
Cc1nc2c(C(=O)NCCc3ccc(Cl)cc3)cnn2c(C)c1Cc1ccccc1	mHTT-CaM PPI inh 53.0
COc1ccc(-c2nnc(C)c(N3CCC(C)CC3)n2)cc1	none
COc1ccc(NC(=O)N2CCCC2c2c(C)noc2C)c(OC)c1 (stereo not drawn)	none
CC(=O)C1=C(C)NC(SCC(N)=O)=C(C#N)C1c1cccc([N+](=O)[O-])c1 (stereo not drawn)	none
O=C(C1CCC1)N1CCN(c2nc3c(s2)CC(C(=O)N2CCOCC2)CC3)CC1 (stereo not drawn)	none
Cc1nnsc1C(=O)N1CCN(c2ccc(F)cc2)CC1	none (no result: mHTT-CaM PPI inh)
O=C1C2=C(Nc3ccccc3SC2c2cccs2)c2ccccc21 (stereo not drawn)	mHTT-CaM PPI inh 73
Cc1cccc(NC(=O)c2cccs2)n1	none (no result: mHTT-CaM PPI inh)
Cn1c(Cn2cc(C(F)(F)F)ccc2=O)nnc1SCC(=O)Nc1ccc(Cl)cc1	none (no result: mHTT-CaM PPI inh)
CCOCCn1cnc2sc(C(=O)Nc3cc(Cl)c(OC)cc3OC)c(C)c2c1=O	none
